Screening data (PubChem)
Nox1 inhibitor: blocks human NADPH oxidase 1 activity; Q9Y5S8; HT29 cells, luminol chemiluminescence ROS; inhibition, % at 6.7 µM; 0.81% of 16,000 active; AID 1792
S1P1 ag: activates the human S1P1 receptor; P21453; S1P1 agonist cell-based reporter assay; activation, % at 4.5 µM; 1.5% of 16,000 active; AID 1044; in the data active = activation above about 80%
Target sequence (P21453 whole entry, looked up): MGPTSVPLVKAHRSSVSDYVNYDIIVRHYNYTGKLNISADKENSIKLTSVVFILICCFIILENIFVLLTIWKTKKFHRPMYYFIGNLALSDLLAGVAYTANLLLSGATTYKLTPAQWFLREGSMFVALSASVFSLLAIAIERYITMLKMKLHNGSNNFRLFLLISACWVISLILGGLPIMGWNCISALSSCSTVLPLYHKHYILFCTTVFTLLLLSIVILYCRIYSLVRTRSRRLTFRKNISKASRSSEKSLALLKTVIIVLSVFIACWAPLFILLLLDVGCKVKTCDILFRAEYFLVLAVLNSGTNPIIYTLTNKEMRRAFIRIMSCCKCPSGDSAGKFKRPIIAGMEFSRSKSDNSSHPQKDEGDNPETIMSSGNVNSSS
NOTCH agonist: agonists of NOTCH signaling. NOTCH signaling luciferase reporter cells, luminescence. activation, % at 2.5 µM. 0.4% of 15,000 active. AID 434982; in the data active = activation above about 2.2%
PME-1 Maybr inh: Maybridge compound blocking human PME-1; Q9Y570; inhibition, % at 9 µM; 0.5% of 16,000 active; AID 2291; recombinant PME-1, FP-Rh probe fluorescence polarization; in the data active = inhibition above about 30%
luminol inh ctr: counter-screen for Nox1 inhibitors: inhibitors of luminol chemiluminescence. HRP/luminol/H2O2 chemiluminescence counterscreen. inhibition, % at 6.7 µM. 0.4% of 16,000 active. AID 1823; also: reference of the scale not given here
KOR antag MB: antagonists of human kappa opioid receptor OPRK1, Maybridge library. OPRK1 cells, antagonist mode, fluorescence readout. 0.4% of 16,000 active. P41145. inhibition, % at 9 µM; in the data active = inhibition above about 50%
Active calls of the source: *; . = no result given. Only some compounds are listed: those with a hit (about 4% of all), similar ones and a draw of the others. Rule as the data show it, unless noted: active = inhibition above about 75%; inactive = the rest.

SMILES	Nox1 inhibitor	S1P1 ag	NOTCH agonist	PME-1 Maybr inh	luminol inh ctr	KOR antag MB
O=C(Cc1ccc([N+](=O)[O-])cc1)Nc1nccs1	0	2	3.0*	4	-2	-20
O=C(NC(=O)c1ccccc1C(F)(F)F)NN1CCCCC1	-11	-8	0	4	-5	0
NC(Cc1cc(F)cc(F)c1)C(=O)O (centres undefined)	-45	10	1	-3	-2	-4
O=C(NCCN1CCN(c2nccc(C(F)(F)F)n2)CC1)c1ccccc1	-52	-1	0	-1	2	-6
OC1(C(F)(F)F)CC(C23CC4CC(CC(C4)C2)C3)=NN1 (centres undefined)	-24	-14	0	0	3	15
O=C(Nc1ccc(N2CCOCC2)cc1Cl)C1CCN(C(=O)OCc2ccccc2)CC1	-8	101*	0	1	-3	8
Nc1nc(NC2CCCCNC2=O)n[nH]1 (centres undefined)	92*	-4	0	8	62	13
O=[N+]([O-])c1cccc(Cl)c1Oc1ccc(S(=O)(=O)N2CCOCC2)cc1	0	0	-1	33*	-2	1
COc1ccc(C#N)c(C(=O)O)c1	-23	-8	-1	1	-5	-2
Cc1cc(-c2onc(C)c2C(=O)O/N=C(\N)c2cccc(C(F)(F)F)c2)no1	-86	-8	-1	-3	1	20
COC(=O)C1=C(Nc2ccc(O)cc2)CSC1	99*	11	0	6	-19	22
Cc1cc(OCc2ccccc2)ccc1[N+](=O)[O-]	-15	4	2.5*	3	-2	2
COc1cccc(Cl)c1-c1nc(NC(C)=O)nc(NC(C)=O)n1	8	4	0	11	-6	-8
CC(=O)n1nccc1-c1c(C)nc2ccccn12	-34	-2	0	-2	-1	-9
O=C1CNC(=S)N1CCc1ccc(O)c(O)c1	93*	-5	0	-2	96*	11
CCOC(=O)c1c(C)csc1NS(=O)(=O)c1ccc(C)cc1	-126	-10	0	4	11	26
COc1ccc(-c2nc(-c3ccc(OS(=O)(=O)N(C)C)cc3)no2)cc1OC	-53	107*	0	-5	2	5
Cc1cc(C(=O)/C(C#N)=N/Nc2cccc(Cl)c2)n(C(C)(C)C)n1	-16	88*	0	0	-2	19
CN(C)c1cc(Nc2ccccc2)c2c(=O)n(C)c(=O)n(C)c2n1	-60	-48	1	1	1	8
O=C(NNC(=S)NCc1ccco1)C(F)(F)F	38	-12	0	3	1	-9
CCOC(=O)c1csc(N/N=C2\CCc3ccccc32)n1	42	-12	0	61*	4	-8
CCN(CC)c1ccc(NC(=O)c2c(F)cccc2F)c(N(CC)CC)n1	94*	3	0	6	4	3
O=S(=O)(Oc1ccc(Cl)cc1)c1csc(C(F)(F)F)c1-c1ccccc1	-52	-9	0	-8	2	-25
COc1ccc(-c2nc(-c3cccc(C)c3)no2)cc1OC	20	97*	0	1	-5	16
O=C(Nc1ccccc1NC(=O)c1c(F)cccc1F)c1c(F)cccc1F	-1	-2	0	6	-6	19
SMILES	Nox1 inhibitor	S1P1 ag	NOTCH agonist	PME-1 Maybr inh	luminol inh ctr	KOR antag MB
CCOC(=O)Cc1c(C(=O)OCC)[nH]c(C)c1C(=O)OCc1ccccc1	-74	-10	5.8*	7	-1	15
CN(C)c1ccc(-n2nnnc2SCc2ccc(Cl)cc2)cc1	-28	-1	-1	5	1	59*
CCOC(=O)CCc1ccc(Oc2c([N+](=O)[O-])cc(C(F)(F)F)cc2[N+](=O)[O-])cc1	-50	-3	.	1	-40	8
N/C(=N\NS(=O)(=O)c1ccccc1OC(F)(F)F)c1cnccn1	32	-13	-1	-2	14	-12
COC(=O)c1cnn(-c2ccc(Cl)cc2)c1C=C(C#N)C#N	9	-42	0	1	11	75*
O=c1c(C=Nc2ccccc2)c(Nc2ccccc2)[nH]n1-c1ccccc1	1	6	0	84*	-16	32
Cc1noc(C)c1C(=O)Nc1ccc(N2CCOCC2)nc1N1CCOCC1	78*	1	0	6	4	30
O=[N+]([O-])c1ccc(N2CCCC2)c(Cn2ccnc2)c1	-7	-4	0	2	8	-25
N#C/C(=C\c1cccnc1)C(N)=S	-1	5	0	-2	6	-1
O=C(NNC(=O)c1cc(OCC(F)(F)F)ccc1OCC(F)(F)F)c1cccs1	20	0	0	7	-6	8
O=C1CS/C(=C\C(=O)N2CCOCC2)N1	-6	-9	.	3	78*	-4
Cc1ccc(C)c(CSc2nc(C3CCCCC3)c(C#N)c(=O)[nH]2)c1	54	97*	0	-16	2	-2
Cc1cc(C(=O)NNS(=O)(=O)c2cccc3cccnc23)nn1C(C)(C)C	-8	5	3.2*	4	12	16
N/C(COc1ccc2nonc2c1)=N\O	-33	0	-1	4	0	12
COC(=S)NC(=O)/C=C/c1ccccc1	3	7	0	-44	8	14
CCCCNC(=O)Nc1ccccc1Oc1ccccc1	-91	-4	0	-5	-2	-17
COc1ccc(N(C)CC(=O)O)c(C(=O)O)c1	97*	5	0	5	-4	18
CCOC(=O)CCc1ccc2c(c1)NC(c1ccc([N+](=O)[O-])s1)O2 (centres undefined)	82*	-8	0	1	15	4
COc1cc(-c2n[nH]c(=S)n2-c2ccccc2Cl)cc(OC)c1OC	-8	-26	0	1	95*	3
O=C(N/N=C/C=C/c1ccccc1)N/N=C/C=C/c1ccccc1	-20	-8	0	-2	2	-4
O=C(Nc1ccc(N2CCCCC2)cc1)Nc1ccccc1OC(F)(F)F	80*	4	0	-3	2	10
COc1cc(-c2n[nH]c(=S)n2C2CCCCC2)cc(OC)c1OC	19	-13	0	2	87*	-5
O=C1CC(c2ccccc2)CC(O)=C1C=Nc1cc(C(F)(F)F)cc(C(F)(F)F)c1 (centres undefined)	-56	-2	0	3	5	-9
CNC(=O)c1ccccc1S(=O)c1cccc2cccc(CO)c12 (centres undefined)	1	-6	0	8	-5	14
Cn1cc(C(=O)O/N=C(\N)c2ccc(C(C)(C)C)cc2)c(C(F)(F)F)n1	32	100*	0	-8	-6	35
O=S(=O)(CCN1CCN(CCS(=O)(=O)c2ccccc2)CC1)c1ccccc1	-15	-4	0	4	-3	-5
Cc1nc2nc(N)[nH]c(=O)c2nc1C	-59	111*	0	-4	3	-8
C#Cc1cccc(NC(=O)c2sc3nc4c(c(-c5cccs5)c3c2N)CCCC4)c1	-14	21	1	-1	2	65*
Cc1cc(C(=O)Nc2ccccc2N2CCCCC2)nn1C	-6	-32	0	-1	0	-14
